Screens (PubChem)
Compounds with a hit are over-represented: about 11% of the library has one in this group of screens.
Vaccinia Venus: vaccinia inhibition (Venus reporter); Vaccinia virus Venus reporter expression, fluorescence; Potency, µM (titrated, usually from 36.5 µM), for inactives: at the highest dose activity change, negative = inhibition, most hits filed as inhibitors; 330,000 compounds, 0.46% hits; AID 720580; calls by dose curve; tested in A549 cells; further: on the % scale 0 is the no-effect control and ±100 the full control effect; nearly all actives have a fitted effect of over 30% in size
Pf growth 48h: P. falciparum growth inhibition at 48 hours (one generation). 310,000 compounds, 5.9% hits. Potency, µM (top dose mostly 28.7 µM), for inactives: at the highest dose activity change, negative = inhibition, hits mostly inhibitors. AID 504832. P. falciparum luciferase growth in erythrocytes, 48 h; further: on the % scale 0 is the no-effect control and ±100 the full control effect
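Read-out is firefly luciferase luminescence from an integrated reporter in P. falciparum, so falling signal marks reduced parasite growth. Infected erythrocytes were at 2% hematocrit and 0.1% parasitemia (final) in Albumax-supplemented RPMI 1640.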
NS1 inh: blocks influenza NS1 protein function; Potency, µM (top dose mostly 46.1 µM), for the others: at the top dose activity, positive = more growth; 270,000 compounds, 0.4% hits; calls by dose curve; further: actives are rising curves; nearly all actives have a fitted effect of over 50% in size
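S. cerevisiae expressing influenza A NS1, grown in glucose, washed, then diluted 1:100 into pH 6.0 -URA galactose medium with 23 nl compound. Growth recovery read as OD600; NS1-free strain serves as control.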
HCV inh: inhibitors of hepatitis C virus infection; 340,000 compounds, 3.4% hits; Huh7.5.1 HCVcc-Cre infection, luciferase reporter, 44 h; AID 651820; Potency, µM (doses to about 41.8 µM), without a hit: top-dose activity change, negative = inhibition, actives largely listed as inhibitors; further: on the % scale 0 is the no-effect control and ±100 the full control effect
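After 44 h co-culture of compound, cells and HCVcc-Cre (~0.5 moi), substrate is added for 15 min at room temperature and luciferase measured over 15 sec. Cells were seeded at 1,000/well and pre-cultured 4 h.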
Pf growth 96h: P. falciparum growth inhibition at 96 hours | Potency, µM (titrated, usually from 28.7 µM), for the others: at the top dose activity change, negative = inhibition, usual class: inhibitors | 320,000 compounds, 6.9% hits | AID 504834 | P. falciparum luciferase reporter growth, 96 h; further: on the % scale 0 is the no-effect control and ±100 the full control effect
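Two-generation exposure (96 h) targets delayed-death phenotype. Reporter parasites carrying integrated firefly luciferase, in red cells at 2% hematocrit and 0.05% parasitemia final, kept at 37 C, 5% CO2; luminescence loss indicates inhibition.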
VACV mCherry inh: vaccinia inhibition (mCherry reporter) | Vaccinia virus mCherry reporter infection, fluorescence | Potency, µM (titrated, usually from 36.5 µM), without a hit: at the top dose activity change, negative = inhibition, actives largely listed as inhibitors | 310,000 compounds, 0.63% hits | AID 720579; calls by dose curve; tested in A549 cells; further: on the % scale 0 is the no-effect control and ±100 the full control effect; nearly all actives have a fitted effect of over 35% in size
* marks the source's active call; other numbers are inactive results; i = inactive; ? = inconclusive; . = no result given; [ ] = dose if it differs, or a comment. Unless noted, the call rests on the fitted dose curve; in most records, active means well fitted inhibition curve with a large enough effect; inconclusive means small, poorly fitted or top-dose-only effect, or another doubt; inactive means no such curve, though single readings can be large or run the other way. Potency means the concentration at half of the fitted maximal effect.

SMILES | Vaccinia Venus | Pf growth 48h | NS1 inh | HCV inh | Pf growth 96h | VACV mCherry inh
COC(=O)c1c(NC(=O)CN2C(=O)C(=O)N(CC(C)C)C2=O)sc(C)c1C | -18% | 4% | -11% | . | ? | i
CC(C)C[C@@H](CO)N(Cc1ccccc1)S(=O)(=O)N(Cc1ccccc1)[C@@H](CO)CC(C)C | 22µM* | 7.4µM* | . | -7% | 2.6µM* | ?
O=C(Nc1ccccc1C(=O)N1CCOCC1)c1noc2c1CCCC2 | . | 14% | 7% | 13% | . | .
COc1ccc(NS(=O)(=O)c2cc([N+](=O)[O-])ccc2N/N=C\c2c(C)[nH]c3ccccc23)cc1 | -6% | . | 7% | -15% | ? | i
O=NNc1nc2ccccc2n1Cc1ccccc1 | . | ? | 1% | ? | 13µM* | .
CC(C)Cn1nc(C(=O)Nc2cccc(C(=O)NC3CC3)c2)c2ccccc2c1=O | -18% | ? | . | ? | ? | -9%
CCOc1ccc2c(c1)-c1c(ssc1=S)C(C)(C)N2C(=O)c1ccco1 | -20% | 2.3µM* | 30% | 10µM* | 1.3µM* | ?
C/C(Cn1cnc([N+](=O)[O-])n1)=N/NC(=O)COc1ccccc1Cl | -8% | 2% | 10% | 8% | 55% | -15%
CCOC(=O)c1c(N)nn(C(=O)C(C)(C)C)c1-c1ccccc1 | . | 9% | 1% | -4% | 0% | .
COc1ccc(NC(=O)c2nnn(Cc3nc(-c4cc(OC)c(OC)c(OC)c4)oc3C)c2C)cc1Cl | -14% | . | . | . | . | -8%
CCOC(=O)Cc1ccc(NC(=O)N2CCSc3ccccc32)cc1 | -13% | . | . | . | . | -14%
Cc1ccc(OCC(=O)Nc2ccc(S(=O)(=O)N3CCCCC3)cc2)c([N+](=O)[O-])n1 | -10% | ? | -4% | -20% | ? | i
COc1cccc(C(c2nnnn2CCc2ccccc2)N2CCN(c3ccccc3)CC2)c1OC (stereo unspecified) | ? | 4.7µM* | -14% | ? | ? | ?
CCOC(=O)c1ccc(NC(=O)COc2ccc(CNC3CCCCC3)cc2OC)cc1 | -17% | 4.7µM* | 1% | ? | 28% | -22%
CCCCCOC(=O)Cn1c(=O)c2c(nc(N3CCOCC3)n2C)n(C)c1=O | . | . | -7% | 6% | 2% | .
COC(=O)c1[nH]c2cc(OC)c(OC)cc2c1NC(=O)CN1CCN(Cc2ccccc2)CC1 | . | ? | -5% | . | ? | .
CN1CCN(S(=O)(=O)c2cnc(Cl)c(Br)c2)CC1 | ? | 1% | 2% | ? | ? | 13µM*
Cc1ccc(-n2nnnc2SCC(=O)N2CCN(C(=O)c3ccco3)CC2)c(C)c1 | -15% | -19% | -14% | -17% | 6.6µM* | .
C=CCn1c(SCC(=O)c2c(N)n(C3CC3)c(=O)[nH]c2=O)nnc1-c1ccccc1OC | -15% | ? | . | 18% | 12µM* | -4%
CC(=O)Nc1cccc(-c2cn3ccccc3n2)c1 | -2% | 82% | -3% | 1% | 13µM* | i
O=c1c2ccccc2nc(SCc2cccc(F)c2)n1-c1cccc(S(=O)(=O)N2CCCC2)c1 | -6% | ? | 22% | ? | 6.6µM* | i
COC(=O)c1ccc(N=C2S/C(=C\c3cc(C)n(-c4cccnc4)c3C)C(=O)N2C)cc1 | -18% | ? | 14% | 3.5µM* | ? | .
CC(C)c1ccc(N(C(=O)c2snc(C(N)=O)c2N)C(C(=O)NCC2CCCO2)c2ccc(N(C)C)cc2)cc1 (stereo unspecified) | ? | ? | 19% | ? | 10% | ?
COc1cc(NC(=S)NC(=O)c2ccccc2C)ccc1NC(=O)c1cccs1 | -25% | ? | 14% | 2µM* | -29% | ?
CCOC(=O)Cc1csc(N/N=C\c2ccc(N(C)C)cc2)n1 | . | 7.4µM* | 7% | -11% | 9.3µM* | .
SMILES | Vaccinia Venus | Pf growth 48h | NS1 inh | HCV inh | Pf growth 96h | VACV mCherry inh
COc1ccc(-n2cc(-c3ccc(Cl)cc3)[nH]c2=S)cc1 | . | ? | 3% | -6% | ? | .
CCn1cc([N+](=O)[O-])c(C(=O)N2N=C3/C(=C/c4cccs4)CCCC3C2c2cccs2)n1 (stereo unspecified) | . | ? | 5% | 10µM* | ? | .
Cc1ccc(C2=NN(C(=O)CCl)C(c3ccco3)C2)o1 (stereo unspecified) | -6% | 10µM* | -4% | 8.9µM* | 6.6µM* | -29%
CCN(CC)CCNC(=O)c1cn(CC)c2cc(N3CCN(C(=O)c4ccco4)CC3)c(F)cc2c1=O | . | -18% | -5% | -9% | -24% | .
CCC(=O)Nc1cccc(-c2cnc3ccccc3n2)c1 | . | . | -23% | ? | ? | .
COCCCn1c(-c2ccc(Cl)cc2)n[nH]c1=S | -6% | . | 9% | 12% | ? | -17%
CCNc1nc(NCC)n2c(SCc3nc4ccccc4c(=O)[nH]3)nnc2n1 | -11% | ? | 1% | 7% | -8% | .
COc1ccc(S(=O)(=O)N2CCCCC2)cc1-n1cnnn1 | 1% | -2% | 4% | 18% | ? | 6%
CC(C)c1ccc(C2C3=C(COC3=O)Nc3cc4c(cc32)OCO4)cc1 (stereo unspecified) | ? | 1% | 0% | -46% | ? | ?
CC(=O)Nc1ccc(NC(=O)C(Cc2ccccc2)NC(=O)C2CCC(C)CC2)cc1 (stereo unspecified) | -10% | 3% | 1% | 1% | 0.33µM* | -13%
CCCCc1nnc2c(N(C)S(=O)(=O)c3ccc(C)cc3)nc3ccccc3n12 | -14% | ? | -2% | 8% | 12µM* | i
Cc1ccc(Cn2nc(C)c(NC(=O)CSc3n[nH]c(C)c3[N+](=O)[O-])c2C)cc1 | -12% | -25% | 1% | 1% | 4% | i
COc1ccc(/C=C/C(=O)N2CC(C)OC(C)C2)cc1OC (stereo unspecified) | . | 10% | 8% | 2% | -20% | .
CCN(CC)S(=O)(=O)c1ccc2c(c1)nc(CCC(=O)Nc1ccc3c(c1)OCO3)n2CC | -10% | ? | -12% | -20% | 6.6µM* | i
COc1ccc2[nH]c3c(NCCN(C(C)C)C(C)C)ncnc3c2c1 | -6% | 2.6µM* | -32% | ? | 0.47µM* | .
CCC(C)Oc1ccc(C(=O)Nc2ccc(CN3CCOCC3)cc2)cc1 (stereo unspecified) | . | ? | -19% | 25µM* | ? | .
O=C(COC(=O)CNC(=O)C1CCCCC1)Nc1ccc(Cl)cn1 | . | 11% | -10% | 13% | ? | .
O=C(Nc1nc2ccccc2n1CCN1CCOCC1)c1ccc(COc2ccccc2Br)o1 | -27% | ? | . | 10µM* | -13%[5.75 µM] | ?
CCc1ccc(-c2nc(CN3CCC(C(=O)N4CCN(c5ccccc5)CC4)CC3)c(C)o2)cc1 | -18% | 12% | 7% | ? | 1.9µM* | -28%
Cc1cccc(N2CCN(C(=O)c3c(-c4ccccc4)noc3C)CC2)c1C | -21% | ? | -22% | ? | 10µM* | ?
COc1ccc(C(=O)NNC(=O)c2ccc3ccccc3c2)cc1 | -9% | . | . | 13% | . | i
Cc1ccc(Nc2cc(C)c3c(O)cccc3n2)cc1C | . | 2.6µM* | -55% | ? | 2.6µM* | .
